“And” between values parts separate entries of the source, which are not always exact repeats. Equal values may be shown once. In all, about 5,500 compounds went through this assay and about 2,000 (36%) were called active. Roughly 18% stayed inconclusive and do not appear here. Cut-off read from the data, not from the text of the source: active = normalized growth mostly below about 0.91 (no sharp cut-off); inconclusive = no clear call, values can overlap the other calls; inactive = mostly above about 0.92. Some of the results follow.
Assay: chemical genetic growth profiling, strain panel (AID 1159580);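 note: tested at 20 µM; growth read once vehicle control cultures reached saturation at 30 °C; 1 = growth at the plate median or of vehicle wells; lower values mean less growth of the strain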
Conditions: S. cerevisiae deletion strains, growth OD

Measured: normalized growth

Cc1cc(O)cc(C)c1Cl
active: locus YAL026C, strain drs2, active compounds read low 0.831 | locus YBL061C, strain skt5, active compounds read low 0.914 | locus YBR009C, strain hhf1, active compounds read low 0.873 | locus YBR023C, strain chs3, active compounds read low 0.899 | locus YBR279W, strain paf1, active compounds read low 0.899 | locus YCL011C, strain gbp2, active compounds read low 0.906 | locus YCL016C, strain dcc1, active compounds read low 0.892 | locus YCL061C, strain MRC1, active compounds read low 0.916 | locus YCR088W, strain abp1, active compounds read low 0.891 | locus YDR137W, strain rgp1, active compounds read low 0.41 | locus YDR159W, strain sac3, active compounds read low 0.588 | locus YDR195W, strain ref2 1.35 [resistant] | locus YDR335W, strain msn5, active compounds read low 0.898 | locus YDR392W, strain spt3, active compounds read low 0.653 | locus YEL061C, strain CIN8 (second series), active compounds read low 0.898 | locus YER015W, strain faa2, active compounds read low 0.839 | locus YER016W, strain bim1, active compounds read low 0.874 | locus YER111C, strain swi4, active compounds read low 0.905 | locus YER155C, strain BEM2 (second series), active compounds read low 0.603 | locus YGL078C, strain dbp3, active compounds read low 0.919 | locus YGL253W, strain hxk2, active compounds read low 0.895 | locus YHR027C, strain rpn1, active compounds read low 0.838 | locus YHR142W, strain chs7, active compounds read low 0.77 | locus YJL164C, strain tpk1, active compounds read low 0.887 | locus YJL166W, strain qcr8, active compounds read low 0.849
inactive: locus YAL021C, strain ccr4, active compounds read low 0.918 | locus YAL030W, strain snc1, active compounds read low 0.961 | locus YBR021W, strain FUR4, active compounds read low 1.04 | locus YBR171W, strain sec66, active compounds read low 0.912 | locus YBR229C, strain ROT2, active compounds read low 0.993 | locus YBR231C, strain swc5, active compounds read low 0.945 | locus YCL029C, strain bik1, active compounds read low 0.981 | locus YCL069W, strain vba3, active compounds read low 0.929 | locus YDL005C, strain med2, active compounds read low 1.02 | locus YDL035C, strain GPR1, active compounds read low 0.942 | locus YDL040C, strain nat1, active compounds read low 0.968 | locus YDL074C, strain BRE1, active compounds read low 0.968 | locus YDL101C, strain DUN1, active compounds read low 1.01 | locus YDL185W, strain tfp1, active compounds read low 0.988 | locus YDL192W, strain arf1, active compounds read low 1.02 | locus YDR001C, strain nth1, active compounds read low 0.951 | locus YDR069C, strain doa4, active compounds read low 0.992 | locus YDR101C, strain arx1, active compounds read low 0.928 | locus YDR150W, strain NUM1, active compounds read low 0.998 | locus YDR162C, strain NBP2, active compounds read low 0.957 | locus YDR297W, strain sur2, active compounds read low 0.968 | locus YDR318W, strain mcm21, active compounds read low 0.981 | locus YDR334W, strain swr1, active compounds read low 0.957 | locus YDR388W, active compounds read low 1 | locus YDR502C, strain sam2, active compounds read low 0.949 | locus YEL003W, strain gim4, active compounds read low 0.965 | locus YEL037C, strain rad23, active compounds read low 0.953 | locus YEL061C, strain CIN8, active compounds read low 0.988 | locus YER110C, active compounds read low 1 | locus YER155C, strain BEM2, active compounds read low 0.992 | locus YER167W, strain BCK2, active compounds read low 0.975 | locus YFR010W, strain ubp6, active compounds read low 0.93 | locus YGL086W, strain mad1, active compounds read low 0.945 | locus YGL167C, strain pmr1, active compounds read low 0.999 | locus YGL173C, strain kem1, active compounds read low 0.927 | locus YGL227W, strain vid30, active compounds read low 0.949 | locus YGL240W, strain doc1, active compounds read low 0.978 | locus YGL248W, strain PDE1, active compounds read low 0.999 | locus YGR078C, strain PAC10, active compounds read low 0.974 | locus YGR135W, strain pre9, active compounds read low 0.994 | locus YGR252W, strain gcn5, active compounds read low 0.979 | locus YHR013C, strain ard1, active compounds read low 0.97 | locus YHR030C, strain SLT2, active compounds read low 0.995 and 0.921 | locus YHR079C, strain IRE1 (second series), active compounds read low 0.996 | locus YHR079C, strain IRE1, active compounds read low 0.929 | locus YHR094C, strain hxt1, active compounds read low 1 | locus YHR129C, strain ARP1, active compounds read low 0.998 | locus YHR200W, strain rpn10, active compounds read low 0.984 | locus YIL066C, strain RNR3, active compounds read low 0.981 | locus YIL073C, strain SPO22, active compounds read low 1.04 | locus YIL125W, strain kgd1, active compounds read low 0.993 | locus YIR030C, strain dcg1, active compounds read low 0.998 | locus YJL092W, strain hpr5, active compounds read low 0.923 | locus YJL095W, strain BCK1 (second series), active compounds read low 0.951 | locus YJL095W, strain BCK1, active compounds read low 0.986 and 0.94 | locus YJL115W, strain asf1, active compounds read low 0.997 | locus YJL129C, strain trk1, active compounds read low 0.899 | locus YJL134W, strain LCB3, active compounds read low 0.998 | locus YJL154C, strain vps35, active compounds read low 0.96 | locus YJL168C, strain set2, active compounds read low 1 | locus YJL187C, strain SWE1 (second series), active compounds read low 1 | locus YJR043C, strain POL32, active compounds read low 0.96 | locus YJR066W, strain TOR1, active compounds read low 0.955

— PubChem BioAssay AID1159580 (chemical genetic matrix, 2015)
